In all, about 5,500 compounds went through this assay and about 2,000 (36%) were called active. Roughly 18% stayed inconclusive and do not appear here. Rule as the data show it: active = normalized growth mostly below about 0.91 (no sharp cut-off); inconclusive = no clear call, values can overlap the other calls; inactive = mostly above about 0.92. The list shows a part of the results.
Experiment: chemical genetic growth profiling, strain panel (AID 1159580);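 also: tested at 20 µM; growth read once vehicle control cultures reached saturation at 30 °C; 1 = growth at the plate median or of vehicle wells; lower values mean less growth of the strain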
Conditions: S. cerevisiae deletion strains, growth OD
[1] = locus YHR030C, strain SLT2, stronger effect = lower value
[2] = locus YJL187C, strain SWE1, stronger effect = lower value

Measured: normalized growth

Cc1ncc(CO)c(CO)c1O
inactive: locus YAL021C, strain ccr4, stronger effect = lower value 1.02 | locus YAL026C, strain drs2, stronger effect = lower value 1.02 | locus YAL030W, strain snc1, stronger effect = lower value 1.03 | locus YBL061C, strain skt5, stronger effect = lower value 1.02 | locus YBR009C, strain hhf1, stronger effect = lower value 1.01 | locus YBR023C, strain chs3, stronger effect = lower value 1.03 | locus YBR171W, strain sec66, stronger effect = lower value 1.04 | locus YBR231C, strain swc5, stronger effect = lower value 1.02 | locus YBR279W, strain paf1, stronger effect = lower value 1.01 | locus YCL011C, strain gbp2, stronger effect = lower value 1.02 | locus YCL016C, strain dcc1, stronger effect = lower value 1.01 | locus YCL069W, strain vba3, stronger effect = lower value 1.04 | locus YCR088W, strain abp1, stronger effect = lower value 1.01 | locus YDL005C, strain med2, stronger effect = lower value 1.03 | locus YDL040C, strain nat1, stronger effect = lower value 1.02 | locus YDR001C, strain nth1, stronger effect = lower value 1.03 | locus YDR069C, strain doa4, stronger effect = lower value 1.03 | locus YDR137W, strain rgp1, stronger effect = lower value 1.03 | locus YDR159W, strain sac3, stronger effect = lower value 1 | locus YDR195W, strain ref2 1.03 | locus YDR297W, strain sur2, stronger effect = lower value 1.03 | locus YDR334W, strain swr1, stronger effect = lower value 1.03 | locus YDR335W, strain msn5, stronger effect = lower value 1.02 | locus YDR392W, strain spt3, stronger effect = lower value 1.01 | locus YEL003W, strain gim4, stronger effect = lower value 1.02 | locus YEL037C, strain rad23, stronger effect = lower value 1.02 | locus YEL061C, strain CIN8 (second series), stronger effect = lower value 1.02 | locus YER015W, strain faa2, stronger effect = lower value 1.03 | locus YER016W, strain bim1, stronger effect = lower value 1 | locus YER111C, strain swi4, stronger effect = lower value 1.02 | locus YER155C, strain BEM2 (second series), stronger effect = lower value 1.07 | locus YFR010W, strain ubp6, stronger effect = lower value 1.02 | locus YGL167C, strain pmr1, stronger effect = lower value 1.03 | locus YGL173C, strain kem1, stronger effect = lower value 1.04 | locus YGL227W, strain vid30, stronger effect = lower value 1.02 | locus YGL240W, strain doc1, stronger effect = lower value 1.01 | locus YGL253W, strain hxk2, stronger effect = lower value 1.03 | locus YHR013C, strain ard1, stronger effect = lower value 1.03 | locus YHR027C, strain rpn1, stronger effect = lower value 1.02 | [1] 0.956 | locus YHR079C, strain IRE1, stronger effect = lower value 0.98 | locus YHR142W, strain chs7, stronger effect = lower value 1.02 | locus YJL092W, strain hpr5, stronger effect = lower value 1.01 | locus YJL095W, strain BCK1 (second series), stronger effect = lower value 1.02 | locus YJL095W, strain BCK1, stronger effect = lower value 0.973 | locus YJL115W, strain asf1, stronger effect = lower value 1.03 | locus YJL129C, strain trk1, stronger effect = lower value 1.04 | locus YJL154C, strain vps35, stronger effect = lower value 1.03 | locus YJL164C, strain tpk1, stronger effect = lower value 1.01 | locus YJL166W, strain qcr8, stronger effect = lower value 1.02 | [2] 1.03 | locus YJR066W, strain TOR1, stronger effect = lower value 0.911 | locus YKL160W, strain elf1, stronger effect = lower value 1.01 | locus YKR026C, strain gcn3, stronger effect = lower value 1.02 | locus YKR091W, strain srl3, stronger effect = lower value 1.02 | locus YLL001W, strain dnm1, stronger effect = lower value 0.999 | locus YLL026W, stronger effect = lower value 1.02 | locus YLL041C, strain sdh2, stronger effect = lower value 1.02 | locus YLR027C, strain aat2, stronger effect = lower value 1.01 | locus YLR113W, strain HOG1, stronger effect = lower value 0.962 | locus YLR221C, strain rsa3, stronger effect = lower value 1 | locus YLR258W, strain gsy2, stronger effect = lower value 1.02 | locus YLR262C, strain YPT6 (second series), stronger effect = lower value 1.04 | locus YLR320W, strain mms22, stronger effect = lower value 1.04 | locus YLR342W, strain FKS1, stronger effect = lower value 1.02 | locus YLR357W, strain rsc2, stronger effect = lower value 1 | locus YLR370C, strain arc18, stronger effect = lower value 1.03 | locus YLR384C, strain iki3, stronger effect = lower value 1.02 | locus YML120C, strain ndi1, stronger effect = lower value 1.02 | locus YMR058W, strain fet3, stronger effect = lower value 1.02 | locus YMR125W, strain sto1, stronger effect = lower value 1.01 | locus YMR129W, stronger effect = lower value 1.02 | locus YMR205C, strain PFK2, stronger effect = lower value 1.05 | locus YMR231W, strain pep5, stronger effect = lower value 1.03 | locus YNL071W, strain lat1, stronger effect = lower value 1.02 | locus YNL183C, strain NPR1, stronger effect = lower value 0.927 | locus YNL209W, strain ssb2, stronger effect = lower value 1.03 | locus YNL248C, strain rpa49, stronger effect = lower value 1.03 | locus YNL322C, strain KRE1 (second series), stronger effect = lower value 1.04 | locus YNR049C, strain mso1, stronger effect = lower value 1.03 | locus YOR001W, strain rrp6, stronger effect = lower value 1.03 | locus YOR070C, strain gyp1, stronger effect = lower value 1.03 | locus YOR080W, strain dia2, stronger effect = lower value 1.04 | locus YOR083W, strain WHI5, stronger effect = lower value 0.975 | locus YOR106W, strain vam3, stronger effect = lower value 1.03 | locus YOR231W, strain MKK1, stronger effect = lower value 0.957 | locus YOR265W, strain rbl2, stronger effect = lower value 1.03 | locus YOR270C, strain vph1, stronger effect = lower value 1.08 | locus YOR290C, strain snf2, stronger effect = lower value 1.02 | locus YPL051W, strain arl3, stronger effect = lower value 1.02 | locus YPL078C, strain atp4, stronger effect = lower value 1.02 | locus YPL106C, strain sse1, stronger effect = lower value 1.04 | locus YPL240C, strain hsp82, stronger effect = lower value 1.04 | locus YPL256C, strain CLN2, stronger effect = lower value 0.975

CC(=O)C1=C(C)Nc2ccccc2S1
inactive: locus YAL013W, strain DEP1, stronger effect = lower value 0.959 | locus YBR229C, strain ROT2, stronger effect = lower value 0.949 | locus YDL101C, strain DUN1, stronger effect = lower value 0.938 | locus YDR150W, strain NUM1, stronger effect = lower value 0.911 | locus YEL061C, strain CIN8, stronger effect = lower value 0.943 | locus YGR078C, strain PAC10, stronger effect = lower value 0.982 | locus YGR229C, strain SMI1, stronger effect = lower value 1.02 | [1] 0.922 | locus YHR087W, strain rtc3, stronger effect = lower value 1.01 | [2] 0.954 | locus YJR075W, strain HOC1, stronger effect = lower value 0.974 | locus YLR039C, strain RIC1, stronger effect = lower value 0.978 | locus YLR058C, strain SHM2 (second series), stronger effect = lower value 0.987 | locus YLR262C, strain YPT6, stronger effect = lower value 1.03 | locus YML094W, strain GIM5, stronger effect = lower value 0.888 | locus YMR219W, strain ESC1, stronger effect = lower value 0.971 | locus YNL153C, strain GIM3, stronger effect = lower value 0.963 | locus YNL298W, strain CLA4 (second series), stronger effect = lower value 0.857 | locus YNL322C, strain KRE1, stronger effect = lower value 1.02 | locus YPL055C, strain LGE1, stronger effect = lower value 0.795
active: locus YLR085C, strain ARP6, stronger effect = lower value 0.622 | locus YMR263W, strain SAP30, stronger effect = lower value 0.852 | locus YNR030W, strain Alg12, stronger effect = lower value 0.804 | locus YPL241C, strain CIN2, stronger effect = lower value 0.849 | locus YPR135W, strain CTF4, stronger effect = lower value 0.623

Source: PubChem BioAssay AID1159580 (chemical genetic matrix, 2015)
